Potency data for 13 compounds are collected here from PubChem BioAssay (NCATS).

Molecules are shown by their SMILES. Results filed as inconclusive are left out. The source made the active and inactive calls. Calls come from the whole dose curve; as a rule, active = well fitted curve in the direction sought with a large enough effect; inconclusive = small, poorly fitted or top-dose-only effect, or another doubt; inactive = no such curve, though single readings can be large; an effect the other way counts as inactive or inconclusive.

Test [1] can be described thus: Quantitative High-Throughput drug screen in 47 multiple myeloma cell lines against the NCATS MIPE library collection: KMM1_JCRB cell viability assay (AID 1918960). Note: nearly all actives have a fitted effect of over 30% in size. Note: potency is the fitted concentration of half-maximal effect. The procedure, abridged: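 ATP readout (CellTiter-Glo), 48 h drug incubation, 37 °C/5% CO2, 500 cells per well; normalisation to DMSO (100%) and media-only (0%) controls.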
A short description of test [2]: Quantitative High-Throughput drug screen in 47 multiple myeloma cell lines against the NCATS MIPE library collection: JIM3_ECACC cell viability assay (AID 1918963; note: nearly all actives have a fitted effect of over 35% in size; note: potency is the fitted concentration of half-maximal effect). Put shortly:
(§1)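 Myeloma cell lines, 500 cells per well, exposed to MIPE 4.0 library compounds for 48 h at 37C, 5% CO2. Viability from ATP by CellTiter-Glo luminescence; normalised to DMSO (100%) and media-only (0%) wells.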

Test [3] is described as follows: Quantitative High-Throughput drug screen in 47 multiple myeloma cell lines against the NCATS MIPE library collection: INA6_PLB cell viability assay (AID 1918965; note: nearly all actives have a fitted effect of over 55% in size; note: potency is the fitted concentration of half-maximal effect). Put shortly:
as §1

Test [4] can be described thus: Quantitative High-Throughput drug screen in 47 multiple myeloma cell lines against the NCATS MIPE library collection: H1112_PLB cell viability assay (AID 1918967; note: nearly all actives have a fitted effect of over 30% in size; note: potency is the fitted concentration of half-maximal effect). The procedure, abridged: (§2)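 Relative luminescence from CellTiter-Glo served as the viability signal, referenced to DMSO-treated (100%) and cell-free medium (0%) controls. Treatment lasted 48 hours at 37C with 500 cells per well.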

A short description of test [5]: Quantitative High-Throughput drug screen in 47 multiple myeloma cell lines against the NCATS MIPE library collection: KMS27_JCRB cell viability assay (AID 1918970). Note: potency is the fitted concentration of half-maximal effect; nearly all actives have a fitted effect of over 30% in size. The procedure, abridged: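 CellTiter-Glo luminescence after 48 h drug exposure at 37 °C; 500 cells/well, 1536-well format, pin-tool compound addition; DMSO = 100%, media-only = 0% viability.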
The nature of test [6]: Quantitative High-Throughput drug screen in 47 multiple myeloma cell lines against the NCATS MIPE library collection: KMS12PE_JCRB cell viability assay (AID 1918972). Note: potency is the fitted concentration of half-maximal effect; nearly all actives have a fitted effect of over 30% in size. The procedure, abridged:
as §1

A short description of test [7]: Quantitative High-Throughput drug screen in 47 multiple myeloma cell lines against the NCATS MIPE library collection: Karpas25_ECACC cell viability assay (AID 1918968; note: potency is the fitted concentration of half-maximal effect; nearly all actives have a fitted effect of over 35% in size). Put shortly: as §2
The nature of test [8]: Quantitative High-Throughput drug screen in 47 multiple myeloma cell lines against the NCATS MIPE library collection: KMS20_JCRB cell viability assay (AID 1918973). Note: nearly all actives have a fitted effect of over 45% in size. Note: potency is the fitted concentration of half-maximal effect. Put shortly:
as §2

The nature of test [9]: Quantitative High-Throughput drug screen in 47 multiple myeloma cell lines against the NCATS MIPE library collection: KMS26_JCRB cell viability assay (AID 1918975). Note: potency is the fitted concentration of half-maximal effect; nearly all actives have a fitted effect of over 45% in size. Put shortly: as §2
Test [10] is described as follows: Quantitative High-Throughput drug screen in 47 multiple myeloma cell lines against the NCATS MIPE library collection: Karpas620_DSMZ cell viability assay (AID 1918959). Put shortly:
as §1

Test [11] in a line: Quantitative High-Throughput drug screen in 47 multiple myeloma cell lines against the NCATS MIPE library collection: JJN3_DSMZ cell viability assay (AID 1918966; note: potency is the fitted concentration of half-maximal effect; nearly all actives have a fitted effect of over 50% in size). The procedure, abridged:
as §2

Test [12] can be described thus: Quantitative High-Throughput drug screen in 47 multiple myeloma cell lines against the NCATS MIPE library collection: MOLP8_DSMZ cell viability assay (AID 1918977). Note: nearly all actives have a fitted effect of over 45% in size. Note: potency is the fitted concentration of half-maximal effect. Put shortly:
(§3)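 500 cells/well per myeloma line exposed to pinned MIPE 4.0 compounds for 48 h at 37 °C, 5% CO2. Viability read as ATP by CellTiter-Glo luminescence, normalised to DMSO-only (100%) and media-only (0%) wells.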

A short description of test [13]: Quantitative High-Throughput drug screen in 47 multiple myeloma cell lines against the NCATS MIPE library collection: KHM11_PLB cell viability assay (AID 1918962). Note: nearly all actives have a fitted effect of over 35% in size. Note: potency is the fitted concentration of half-maximal effect. Put shortly: as §1
Test [14] in a line: Quantitative High-Throughput drug screen in 47 multiple myeloma cell lines against the NCATS MIPE library collection: KMS12BM_JCRB cell viability assay (AID 1918971). Note: potency is the fitted concentration of half-maximal effect; nearly all actives have a fitted effect of over 35% in size. Put shortly:
as §2

The nature of test [15]: Quantitative High-Throughput drug screen in 47 multiple myeloma cell lines against the NCATS MIPE library collection: KMS21BM_JCRB cell viability assay (AID 1918974). Note: potency is the fitted concentration of half-maximal effect. The settings on record: ATP luminescence, 48 h; viability: at 45.8 µM (top of the series) unless noted. The procedure, abridged:
as §2

Test [16] can be described thus: Quantitative High-Throughput drug screen in 47 multiple myeloma cell lines against the NCATS MIPE library collection: MMM1_PLB cell viability assay (AID 1918976). The procedure, abridged:
as §3

Test [17] in a line: Quantitative High-Throughput drug screen in 47 multiple myeloma cell lines against the NCATS MIPE library collection: NCIH929_DSMZ cell viability assay (AID 1918978). Note: nearly all actives have a fitted effect of over 35% in size. Note: potency is the fitted concentration of half-maximal effect. Put shortly:
as §3

A short description of test [18]: Quantitative High-Throughput drug screen in 47 multiple myeloma cell lines against the NCATS MIPE library collection: JIM1_ECACC cell viability assay (AID 1918964). The procedure, abridged:
as §2

A short description of test [19]: Quantitative High-Throughput drug screen in 47 multiple myeloma cell lines against the NCATS MIPE library collection: Karpas417_ECACC cell viability assay (AID 1918961). The note with it: Karpas417 myeloma viability, CellTiter-Glo ATP luminescence, 48 h; viability (% of DMSO): at 45.8 µM (top of the series). Put shortly: as §1

Consider `Cc1cccc(Nc2nc(-c3ccncc3)cs2)c1`, for which the Potency in test [1] was 23.5 µM (active); in [2], 20.9 µM (active); in [3], 18.7 µM (active); in [4], 18.7 µM (active); in test [5], 18.7 µM (active); in [6] it was 14.8 µM (active).

Consider `O=C1Nc2ccc(Cl)cc2C(C#CC2CC2)(C(F)(F)F)O1` (stereo unspecified), for which the Potency is 20.9 µM (active) in test [3]; 23.5 µM (active) in test [4]; 20.9 µM (active) in [7]; 20.9 µM (active) in test [8]; 23.5 µM (active) in test [9].

For `COC(=O)C1=CO[C@@H](O)[C@@H]2C(CO)=CC[C@@H]12`, the results for the Potency in [10], in [11] and in test [12] were 23.5 µM (active), 11.8 µM (active) and 23.5 µM (active), respectively. Besides, the Potency result in test [4] was “inactive”.

With `CO[C@H]1C[C@@H]2CC[C@@H](C)[C@@](O)(O2)C(=O)C(=O)N2CCCC[C@@H]2C(=O)O[C@H]([C@H](C)C[C@@H]2CC[C@H](OCCO)[C@H](OC)C2)CC(=O)[C@H](C)C=C(C)[C@@H](O)[C@@H](OC)C(=O)[C@H](C)C[C@H](C)C=CC=CC=C1C`, the Potency entry in test [13] and in test [4] was “inactive” throughout. Besides, the Potency in [11] is 6.62 µM (active); in test [5], 4.18 µM (active); in test [14], 4.18 µM (active); in test [8] it was 3.72 µM (active); in [15], 7.43 µM (active).

Take `CC(C)[C@H](CO)Nc1nc(Nc2ccc(C(=O)O)c(Cl)c2)c2ncn(C(C)C)c2n1`: the Potency in [13] is 0.0148 µM (active); in test [3], 0.059 µM (active); in test [16], 23.5 µM (active); in [17], 23.5 µM (active).

Turning to `O=c1cc(-c2ccc(O)cc2)oc2cc(O)cc(O)c12`, the results for the Potency in test [14] and in test [17] were 13.2 µM (active) and 6.62 µM (active), respectively.

As to `NC(=O)c1cccc2[nH]c(-c3ccc([C@H]4CCCN4)cc3F)nc12`, the Potency in test [2] is 14.8 µM (active); in [3] it was 14.8 µM (active); in [5], 23.5 µM (active).

As to `CCc1ccc(C=C2SC(=S)NC2=O)cc1`, the Potency result in test [13], in test [18], in test [4], in [12] and in test [17] was “inactive” each time. Moreover, the Potency in test [3] was 2.35 µM (active).

As to `O=C(O)c1ccc(-c2cc3cccnc3c(-c3ccc4nonc4c3)n2)cc1`, the Potency in [13] is 20.9 µM (active); in test [3], 20.9 µM (active); in test [7] it was 23.5 µM (active); in test [14] it was 20.9 µM (active); in [6], 20.9 µM (active); in test [8] it was 11.8 µM (active). Also, the Potency in [16], in test [12] and in [17] was 26.4 µM (active) throughout.

As for `NC(=O)c1cnc(-c2ccc(C3(N)CCC3)cc2)c(-c2ccccc2)c1`, the Potency was 10.5 µM (active) in test [3], 4.18 µM (active) in [4] and 13.2 µM (active) in test [7].

For the compound `Cn1c(N2CCCCS2(=O)=O)nc(C(=O)NCc2ccc(F)cc2)c(O)c1=O`, the Potency entry in test [1], in test [13], in [2], in test [3], in test [4] and in [8] was “inactive” in each case. The Potency entry in test [12] and in test [17] was “inactive” throughout. For the same compound, the Potency in test [7] and in [6] was 20.9 µM (active) each time.

In the case of `COc1ncc(-c2ccc3nccc(-c4ccnnc4)c3c2)cc1NS(=O)(=O)c1ccc(F)cc1F`, in [19], the Potency entry is “inactive”. In addition, the Potency in test [3] was 0.0235 µM (active); in test [11] it was 0.118 µM (active); in test [14], 0.0662 µM (active); in [6], 0.0935 µM (active); in test [9], 0.0526 µM (active).

Turning to `CN(C)Cc1cccc(N=C(c2ccccc2)c2c(O)[nH]c3cc(C(=O)N(C)C)ccc23)c1`, the Potency in [13] was 5.9 µM (active); in test [2] it was 1.87 µM (active); in test [3], 18.7 µM (active); in test [6], 16.6 µM (active); in test [15], 9.35 µM (active); in test [17] it was 18.7 µM (active).
